{"source": "PubChem BioAssay (NCATS)", "note": "Records with an inconclusive call do not appear. Unmarked numbers belong to inactive results. The source made the active and inactive calls. Calls follow the shape of the dose curve; as a rule, active = well fitted cell-killing curve with a large enough effect; inconclusive = small, poorly fitted or top-dose-only effect, or effect the other way; inactive = no such curve, though single readings can be large or run the other way. Potency is read from the fitted curve at half-maximal effect.", "data": [{"experiment": "Viability qHTS for spleen associated tyrosine kinase inhibitor (SYKi) naive MV4-11 cells (AID 1963823); also: nearly all actives have a fitted effect of over 40% in size", "settings": "MV4-11 AML viability, CellTiter-Glo luminescence, 72 h; series mostly up to 45 µM; viability (% of control): at the top concentration", "summary_of_the_method": "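Cells: MV4-11, SYK inhibitor naive, 500 per well. Treatment: library compounds, 72 hr, 37 C, 5% CO2. Read-out: CellTiter-Glo luminescence after 10 min RT.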", "values": [{"smiles": "CC(=O)OC(C)C(C)(O)C(=O)O[C@@H]1CC[C@]2(C)CC(=O)C(=C(C)C)C[C@H]2[C@]1(C)OC(C)=O", "note": "(some centres undefined)", "Potency": "5.63 µM (active)"}, {"smiles": "COC(=O)Cc1cc2c(c([N+](=O)[O-])c1)N(C(=O)CC[C@H](N)C(=O)O)CC2", "viability (% of control)": "85.7%"}, {"smiles": "CCn1cc(NC(=S)Nc2cc(Cl)ccc2OC)c(C(N)=O)n1", "viability (% of control)": "74.7%"}, {"smiles": "CC(C)CC1OC(=O)C2CCCN2C(=O)CCNC(=O)C(Cc2ccccc2)NC(=O)C(C(C)C)N(C)C(=O)C(C(C)C)N(C)C1=O", "note": "(centres undefined)", "viability (% of control)": "59.1% [at 17.3 µM]"}, {"smiles": "COc1cc(O)cc(C)c1C(=O)OC1C(CO)OC(OC2C(O)C(O)C(O)C(O)C2O)C(O)C1O", "note": "(centres undefined)", "viability (% of control)": "58.6% [at 17.3 µM]"}, {"smiles": "CC1CCC23COC(=O)C2=CC(O)CC3C1(C)CCc1ccoc1", "note": "(centres undefined)", "viability (% of control)": "86.2%"}, {"smiles": "CC1OC(OC2C(OC3C(O[C@H]4CC[C@@]5(C)C(CC[C@]6(C)C5C(=O)CC5=C7CC(C)(C)CC(O)[C@]7(C)CC[C@]56C)C4(C)C)OC(C(=O)O)C(O)C3O)OCC(O)C2O)C(O)C(O)C1O", "note": "(some centres undefined)", "viability (% of control)": "77.2% [at 9.25 µM]"}, {"smiles": "CC(=O)/C=C/C1(O)C(C)=CC(=O)CC1(C)C", "note": "(centres undefined)", "viability (% of control)": "50.2%"}, {"smiles": "CSc1ccc(C(=O)N[C@@H]2CCCC[C@@H]2NC(=O)CNC(=O)c2cc(C(F)(F)F)ccc2NC(=O)NC(C)C)cc1", "viability (% of control)": "50.2%"}, {"smiles": "Cc1csc2c(N[C@@H](C)CN3CCN(S(=O)(=O)c4ccc(Cl)c(Cl)c4)CC3)ncnc12", "Potency": "0.259 µM (active)"}, {"smiles": "COc1cc(C)c(C(=O)O[C@H]2[C@@H](O)[C@H](n3ccc(=O)[nH]c3=O)O[C@@H]2CO)c(OC)c1", "viability (% of control)": "78.8% [at 17.3 µM]"}, {"smiles": "CN(CC(=O)N(Cc1ccc(C2CCCCC2)cc1)c1ccc(C(=O)O)cc1)S(=O)(=O)c1c(F)c(F)c(F)c(F)c1F", "Potency": "1.84 µM (active)"}, {"smiles": "CC1C2=CC(=O)OC2(O)CC2C1C(O)CC1C(C)(CO)CCCC21C", "note": "(centres undefined)", "viability (% of control)": "61%"}, {"smiles": "CC1OC(O[C@H]2CC[C@@]3(C)C(CC[C@]4(C)C3CC=C3C5CC(C)(C)CC[C@]5(C(=O)OC5OC(CO)C(OC6OC(COC7OCC(O)C(O)C7O)C(O)C(O)C6O)C(O)C5O)CC[C@]34C)C2(C)C)C(O)C(O)C1OC1OCC(OC2OCC(O)C(O)C2O)C(O)C1O", "note": "(some centres undefined)", "Potency": "0.155 µM (active)"}, {"smiles": "COCCN(C)Cc1ccc2nc3sc(C(=O)N(C)C4CCCCC4)cn3c2c1", "viability (% of control)": "71.8%"}, {"smiles": "S=c1ssc2c1CCC2", "viability (% of control)": "70.5%"}, {"smiles": "C/C=C(/C)C(=O)OC1C(OC(C)=O)C23C(O)OC4(CCC5C6(C)CCC(OC7OC(C(=O)O)C(O)C(OC8OC(CO)C(O)C(O)C8OC8OC(C)C(O)C(O)C8OC8OCC(O)C(O)C8O)C7OC7OC(CO)C(O)C(O)C7O)C(C)(C)C6CCC5(C)C4(C)CC2OC(C)=O)C3CC1(C)C", "note": "(centres undefined)", "viability (% of control)": "43.2% [at 9.25 µM]"}, {"smiles": "CC(=O)c1c(C)cc(O)cc1O[C@@H]1O[C@H](CO)[C@@H](O)[C@H](O)[C@H]1O", "viability (% of control)": "63.7%"}, {"smiles": "CC(=O)OC[C@]12[C@H](OC(C)=O)[C@H](OC(=O)c3ccccc3)[C@@H]3[C@@H](OC(C)=O)[C@]1(OC3(C)C)[C@H](C)C[C@H](OC(C)=O)[C@@H]2OC(=O)c1ccccc1", "viability (% of control)": "24% [at 17.3 µM]"}, {"smiles": "C[C@@H](c1ccccc1)N(C(N)=NC#N)c1cccc2ncccc12", "viability (% of control)": "69.5%"}, {"smiles": "C=CC1(C)C=C2C(=O)OC(=O)C3=C(CCCC3(C)C)C2(O)CC1", "note": "(centres undefined)", "viability (% of control)": "61.6%"}, {"smiles": "C=C1CCC2C(C)(C)CC(O)CC2(C)C1CCC(C)CC(=O)O", "note": "(centres undefined)", "viability (% of control)": "68.5%"}, {"smiles": "CC(=O)OC(CSC1CCC(=O)OC(C)CCC(=O)C1)C(=O)O", "note": "(centres undefined)", "viability (% of control)": "72%"}, {"smiles": "CC(=O)OCCC(C)CCC1C(C)(O)CCC2C(C)(C)CCCC21C", "note": "(centres undefined)", "viability (% of control)": "62.8%"}, {"smiles": "C[C@@H]1O[C@@H](O[C@@H]2[C@@H](O)[C@@H](O)[C@H](O[C@@H]3[C@@H](O)[C@@H](O[C@]4(CO)O[C@H](CO)[C@@H](O)[C@@H]4OC(=O)/C=C/c4ccc(O)cc4)O[C@H](CO)[C@H]3OC(=O)/C=C/c3ccc(O)cc3)O[C@H]2C)[C@H](O)[C@H](O)[C@H]1O", "viability (% of control)": "81.6% [at 9.25 µM]"}, {"smiles": "C=C1c2cccc(O)c2C(O)=C2C(=O)[C@]3(O)C(O)=C(C(N)=O)C(=O)[C@@H](N(C)C)[C@@H]3[C@@H](O)[C@H]12", "viability (% of control)": "85%"}, {"smiles": "CCC(C)C(C(=O)O)N1Cc2c(OCC=C(C)C)c(C)c(OC)c(C(=O)O)c2C1=O", "note": "(centres undefined)", "viability (% of control)": "88.6% [at 17.3 µM]"}, {"smiles": "CC1=C2C(=O)C=C(CO[C@@H]3O[C@H](CO)[C@@H](O)[C@H](O)[C@H]3O)[C@@H]2[C@H]2OC(=O)[C@H](C)[C@@H]2[C@@H](O)C1", "viability (% of control)": "67.6% [at 17.3 µM]"}, {"smiles": "CC(C)=CCC/C(C)=C/CO[C@@H]1O[C@H](CO)[C@@H](O)[C@H](O)[C@H]1O", "viability (% of control)": "85.2%"}]}]}
